Consider 39 molecules from PubChem BioAssay (NCATS).

Several values for one entry are separate records, joined by “and”; a condition that tells them apart may be missing. Equal values may be shown once. Results filed as inconclusive are left out. A call without a number means that no potency is given here. Activity calls are given as the source filed them. Calls follow the shape of the dose curve; as a rule, active = well fitted curve in the direction sought with a large enough effect; inconclusive = small, poorly fitted or top-dose-only effect, or another doubt; inactive = no such curve, though single readings can be large; an effect the other way counts as inactive or inconclusive.
Also: nearly all actives have a fitted effect of over 35% in size.
Potency is read from the fitted curve at half-maximal effect.

The nature of the first experiment: Viability qHTS for spleen associated tyrosine kinase inhibitor (SYKi) drug resistant MV4-11 cells (AID 1963824). Particulars: SYKi-resistant MV4-11 viability, CellTiter-Glo, 72 h; series mostly up to 45 µM. The gist of the method: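 SYK-inhibitor-resistant MV4-11 AML cells were seeded at 500 per well onto compound and cultured 72 hours (37 °C, 5% CO2). CellTiter-Glo was then added, and after 10 min at room temperature, luminescence gave viability.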
Consider `CC(C)(C)C(O)C(Oc1ccc(Cl)cc1)n1cncn1` (stereo unspecified), for which the Potency is 21.7 µM (active).
Still for that read-out and setting: in the case of `CN(C)[C@@H]1C(=O)C(C(N)=O)=C(O)[C@@]2(O)C(=O)C3=C(O)c4c(O)cccc4[C@@](C)(O)[C@H]3C[C@@H]12` it was 16.6 µM (active); in that of `COc1ccc(C(c2ccc(OC)cc2)C(Cl)(Cl)Cl)cc1`, 21.5 µM (active); in that of `CC1=C(O)C(=O)C=C2C1=CC=C1[C@@]2(C)CC[C@@]2(C)[C@@H]3C[C@](C)(C(=O)O)CC[C@]3(C)CC[C@]12C`, 0.468 µM (active).
On the same count and under the same terms, as for `Nc1nc(N)nc(NC2CC2)n1`, the entry is “inactive”; as for `C[C@]12COC(=O)C[C@@H]1CC[C@@H]1[C@@H]2CC[C@@]2(C)[C@H]1CC[C@]2(C)O`, “inactive”; as for `C[CH2][Hg][S]c1ccccc1C(=O)O`, “inactive”.
Still for that read-out and setting: in the case of `Cc1ccc(-c2nc3ccc(C)cn3c2CC(=O)N(C)C)cc1` it was “inactive”.
Consider `Cc1nnc2n1-c1sc(CCC(=O)N3CCOCC3)cc1C(c1ccccc1Cl)=NC2`, for which the Potency entry was “inactive”.
Same read-out and setting: as for `CC(C)[C@H]1C(=O)N[C@H](CO)Cc2c[nH]c3cccc(c23)N1C`, the figure is 0.288 µM (active); as for `COc1cc(CC(C)N)cc2c1OCO2` (stereo unspecified), “inactive”.
As to `C=CC(=O)NCNC(=O)C=C`, the Potency entry was “inactive”.
Still for that read-out and setting: as for `COC(=O)[C@@]12OC[C@]34[C@H]([C@@H](O)[C@@H]1O)[C@@]1(C)CC(=O)C(O)=C(C)[C@@H]1C[C@H]3OC(=O)[C@H](OC(=O)/C=C(\C)C(C)C)[C@@H]24`, the figure is 0.0132 µM (active); as for `O=[N+]([O-])c1cc([As](=O)(O)O)ccc1O`, “inactive”.
The same measure, in the same setting: as for `CCCN1CCC[C@@H]2Cc3nc(N)ncc3C[C@H]21`, the entry is “inactive”; as for `O=S(=O)(CC1CS1)c1ccc(Oc2ccccc2)cc1` (stereo unspecified), 10.5 µM (active).
Consider `C[C@H]1O[C@@H](O[C@H]2[C@@H](O)C[C@H](O[C@H]3[C@@H](O)C[C@H](O[C@H]4CC[C@@]5(C)[C@H](CC[C@@H]6[C@@H]5CC[C@]5(C)[C@@H](C7=CC(=O)OC7)CC[C@]65O)C4)O[C@@H]3C)O[C@@H]2C)C[C@H](O)[C@@H]1O`, for which the Potency is 47.3 nM (active) and 38.5 nM (active).
As to `C[N+]1(C)[C@@H]2CC[C@H]1CC(OC(=O)C(CO)c1ccccc1)C2` (stereo partly specified), the Potency entry is “inactive”.
`CCOC(=O)Nc1ccc(NCc2ccc(F)cc2)cc1N`: the Potency is 18.6 µM (active).
Same read-out and setting: in the case of `CCN(CC)CCc1c[nH]c2ccccc12` it was “inactive”.
Same read-out and setting: in the case of `CC(C)NCC(O)c1ccccc1Cl` (stereo unspecified) it was “inactive”; in that of `CCCCCCCCCCCCCCCC[N+](C)(C)C`, 1.19 µM (active); in that of `C#CCOC(C(=O)OCCN(C)C)(c1ccccc1)c1ccccc1`, “inactive”.
Turning to `CCC1(CC)C(=O)NC(=O)NC1=O`, the Potency entry was “inactive”.
Same read-out and setting: in the case of `CCCCOC(=O)c1ccccc1C(=O)OCc1ccccc1` it was 17.2 µM (active).
On the same count and under the same terms, in the case of `COc1cc(CCN)cc(OC)c1OC` it was “inactive”; in that of `C[C@]12Cc3cn[nH]c3C[C@@H]1CC[C@@H]1[C@@H]2CC[C@@]2(C)[C@H]1CC[C@]2(C)O`, 18.6 µM (active); in that of `C[C@]12CC[C@H]3[C@@H](CC[C@@]45O[C@H]4C(O)=C(C#N)C[C@]35C)[C@H]1CC[C@H]2O`, 11.9 µM (active).
The same measure, in the same setting: in the case of `CC(=O)c1c(O)c(C)c(O)c(Cc2c(O)c3c(c(C(=O)/C=C/c4ccccc4)c2O)OC(C)(C)C=C3)c1O` it was 25.9 µM (active); in that of `CN(C)CCc1c[nH]c2cccc(OP(=O)(O)O)c12`, “inactive”; in that of `CCC(C)(C)c1ccc(O)cc1`, “inactive”.
On to `O=c1cccc2n1CC1CNC[C@H]2C1`, for which the Potency result is “inactive”.
Still for that read-out and setting: as for `COP(=S)(OC)Oc1ccc(Sc2ccc(OP(=S)(OC)OC)cc2)cc1`, the entry is “inactive”; as for `c1ccc2nc(N3CCNCC3)ccc2c1`, “inactive”; as for `O=[N+]([O-])c1c2ccccc2cc2ccccc12`, 24.1 µM (active).
On the same count and under the same terms, in the case of `COc1c2c(cc3c1OCO3)CCN(C)C2` it was “inactive”; in that of `CC[N+]1(C)CCCC(OC(=O)C(O)(c2ccccc2)c2ccccc2)C1` (stereo unspecified), “inactive”; in that of `COP(=S)(OC)Oc1ccc(S(=O)(=O)N(C)C)cc1`, “inactive”.
The same measure, in the same setting: as for `O=C(CCCN1CCC2(CC1)C(=O)NCN2c1ccccc1)c1ccc(F)cc1`, the entry is “inactive”.

A further experiment can be described thus: Quantitative highthroughput screen to assess conditional lethalithy of P12 Ichikawa cells grown in RPMI1640 with dialyzed fetal bovine serum (RPMI+ds) (AID 1963880). To be noted: ATP luminescence, 48 h; Potency: P12-Ichikawa viability; series mostly up to 45.8 µM. A digest of the protocol: (§1)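 Each medium arm—HPLM with 10% dialyzed FBS, or RPMI1640 with 5 mM glucose and 10% untreated or dialyzed FBS—was screened against an 11-point, 3-fold compound titration for 48 h at 37 °C, with CellTiter-Glo luminescence as endpoint.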
For the molecule `CN(C)[C@@H]1C(=O)C(C(N)=O)=C(O)[C@@]2(O)C(=O)C3=C(O)c4c(O)cccc4[C@@](C)(O)[C@H]3C[C@@H]12`, the Potency result was “inactive”.
On the same count and under the same terms, in the case of `CC1=C(O)C(=O)C=C2C1=CC=C1[C@@]2(C)CC[C@@]2(C)[C@@H]3C[C@](C)(C(=O)O)CC[C@]3(C)CC[C@]12C` it was 2.64 µM (active).
Same read-out and setting: as for `CC(C)[C@H]1C(=O)N[C@H](CO)Cc2c[nH]c3cccc(c23)N1C`, the figure is 0.418 µM (active).

A short description of another experiment: Quantitative highthroughput screen to assess conditional lethalithy of SEM cells grown in RPMI1640 with dialyzed fetal bovine serum (RPMI+ds) (AID 1963884). To be noted: SEM B-ALL cells, RPMI+dialyzed FBS, CellTiter-Glo viability, 48 h; series mostly up to 45.8 µM. A digest of the protocol: as §1
`CN(C)[C@@H]1C(=O)C(C(N)=O)=C(O)[C@@]2(O)C(=O)C3=C(O)c4c(O)cccc4[C@@](C)(O)[C@H]3C[C@@H]12`: the Potency result was “inactive”.
On to `CC1=C(O)C(=O)C=C2C1=CC=C1[C@@]2(C)CC[C@@]2(C)[C@@H]3C[C@](C)(C(=O)O)CC[C@]3(C)CC[C@]12C`, for which the Potency was 1.87 µM (active).
Still for that read-out and setting: as for `C[C@]12CC[C@H]3[C@@H](CC[C@@]45O[C@H]4C(O)=C(C#N)C[C@]35C)[C@H]1CC[C@H]2O`, the figure is 16.6 µM (active).
With `O=c1cccc2n1CC1CNC[C@H]2C1`, the Potency result was “inactive”.
